Shown are actives, neighbours in structure and some others; about 3.6% of the full set was active somewhere.
NRP1-CendR mod – modulators of CendR peptide binding to human neuropilin-1. O14786. FAM-RPARPAR peptide binding to NRP-1, fluorescence polarization. inhibition, % at 25 µM. 360,000 tested, 0.85% active;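 active means inhibition or corrected inhibition above about 18%, plus a signal ratio from 0.5 to 1.5, limit read from the data, passing the limit was not always enough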
FAS-TE inh – FAS thioesterase (human) inhibition. inhibition, % at 15 µM. recombinant FAS-TE, OMFH fluorogenic substrate, fluorescence endpoint. 360,000 tested, 0.67% active. P49327;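 active means compounds whose normalised, plate-corrected inhibition of enzyme fluorescence in the single-dose primary screen is 50% or more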;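 further: 0% = DMSO with enzyme and 100% = substrate without enzyme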
NadD block – NadD (S. aureus) enzyme inhibition. purified NadD enzyme, colorimetric absorbance read-out. inhibition, % at 20 µM. 360,000 tested, 0.78% active. AID 602399; in the data active means inhibition above about 26%
CRFBP-R2 block – CRF-BP/CRF-R2 complex antagonism; HEK293 CRF-R2/CRF-BP, CRF-induced calcium fluorescence; 350,000 tested, 0.59% active; inhibition, % at 11.8 µM;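 active means inhibition of the ligand-induced calcium signal above about 50% at the single tested concentration, limit read from the data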
Myeloid diff 2 – promotes myeloid progenitor differentiation; ER-HoxA9 myeloid progenitors, lysozyme-GFP differentiation, flow cytometry; 360,000 tested, 1% active; calls only at 10 µM;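 active means normalized GFP-positive differentiation at or above the plate's own cutoff, the solvent-only control mean plus 3 SD; inconclusive means no clear call, values can overlap the other calls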;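 further: cells exposed to compound for four days before flow analysis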
* marks the source's active call; other numbers are inactive results; i = inactive; ? = inconclusive; nt = no result shown; + = active, no number.

SMILES	NRP1-CendR mod	FAS-TE inh	NadD block	CRFBP-R2 block	Myeloid diff 2
CC(C)CN1C(=O)C(=O)N(CC(=O)N2CCC(Cc3ccccc3)CC2)C1=O	3	0	-5	2	i
COC(=O)c1ccccc1NC(=O)COC(=O)c1ccco1	15	-5	-3	36	i
COc1ccc(-n2c(Cc3cccn3C)nnc2SCC(=O)Nc2ccc(F)cc2F)cc1	16	-2	5	4	+
CN(c1ccc(OCC(=O)OCC(=O)Nc2ccc([N+](=O)[O-])cc2)cc1)S(=O)(=O)c1cccs1	32*	29	3	8	i
NC(Cc1ccc(C(F)(F)F)cc1)c1csc(NC(=O)NCCc2ccccc2)n1 (stereo not drawn)	-1	-1	4	nt	i
NS(=O)(=O)c1ccc(CNC(=O)Cc2ccc(S(=O)(=O)N3CCOCC3)s2)cc1	3	-8	-3	-8	i
COc1cc(C2Nc3cccc4cccc(c34)N2)cc(OC)c1O	10	4	32*	-8	i
COc1ccc(S(=O)(=O)N2CCCN(CC(=O)Nc3ccc(NC(C)=O)cc3)CC2)cc1	39*	-2	-4	-2	i
N#Cc1ccccc1Sc1ccccc1N	-2	9	-6	57*	i
C=CCn1c(C)cc(C(=O)CSc2nnc(Cc3ccccc3)o2)c1C	5	0	4	56*	i
COc1ccc(NC(=O)CN2CCCN(S(=O)(=O)c3ccc(F)cc3)CC2)cc1	0	1	-1	5	i
COc1ccc(C(C)=O)cc1COC(=O)CCNS(=O)(=O)c1ccc(C)cc1	-7	0	-13	19	i
NC(=O)c1ccc(NC(=O)COC(=O)c2cc([N+](=O)[O-])ccc2N2CCOCC2)cc1	-17	36	-1	1	i
CCc1ccc(/C=C2/SC(=S)N(CC(=O)Nc3nc4ccccc4s3)C2=O)cc1	-28	8	50*	-23	i
COc1ccc(-c2nn(-c3ccccc3)cc2/C=C2/SC(=S)N(CCC(=O)O)C2=O)c(C)c1	-83	9	25	52*	i
CC(=O)N1CCSc2ccc(S(=O)(=O)Nc3ccc(C)cc3)cc21	22*	7	-5	-7	i
Fc1c(CSC(=S)N2CCOCC2)cccc1CSC(=S)N1CCOCC1	0	30	-10	-24	i
CC1CCN(S(=O)(=O)N2CCC(C(=O)NCCN3CCOCC3)CC2)CC1	-4	-6	11	0	i
O=C(Nc1ccccc1)Nc1sccc1-c1nc2ccccc2s1	-31	31	12	-20	i
COc1cc2c(cc1OC)C(O)=CC(=O)C2=O	2	-7	2	-9	i
CCOC(=O)[C@@H]1[C@H]2COc3cc(OC)ccc3[C@H]2N2C(=O)N(c3ccc(OC)cc3)C(=O)[C@]12C	3	8	-11	-2	i
CSc1ccc(CN2C(=O)C(C)Oc3c(C(C)=O)cccc32)cc1 (stereo not drawn)	5	42	-6	nt	i
C[C@H](CO)N1C[C@H](C)[C@H](CN(C)S(=O)(=O)c2cccs2)Oc2ncc(-c3cc4ccccc4o3)cc2C1=O	-1	14	5	11	i
Cc1cc(C(C)(C)C)cc(C)c1C[n+]1ccc2ccccc2c1	-2	-3	-4	12	+
CC(=O)Nc1ccc(CNc2ncnc3ccc(-c4c(C)noc4C)cc23)cc1	36*	-12	-4	-2	i
SMILES	NRP1-CendR mod	FAS-TE inh	NadD block	CRFBP-R2 block	Myeloid diff 2
Nc1nc(-c2ccc(Br)s2)c(Br)s1	30*	16	10	29	i
OCC[C@@H]1C[C@H](O)[C@@H](O)[C@@]2(OCc3ccc4ccccc4c32)O1	13	-10	0	nt	i
O=C(O)c1ccc(N/N=C/c2ccc(-c3cccc(Cl)c3)o2)cc1	-5	26	0	17	i
COC(=O)CSc1nnc(C)n1-c1ccc(C)cc1	12	-8	-6	4	+
Cc1onc(-c2ccccc2Cl)c1C(=O)NCc1ccc(N2CCCC2=O)cc1	12	-6	5	57*	i
CC1(C)OC(=O)C(=Cc2ccc(-c3ccc(S(N)(=O)=O)cc3)o2)C(=O)O1	-34	-9	4	81*	i
COc1ccc(C2=NOC(Cn3nc(C(=O)NCc4cccc(C(F)(F)F)c4)cc3-c3ccccc3)C2)cc1 (stereo not drawn)	0	24	0	-8	i
Cc1nc2ccc(C(=O)N/N=C/c3cc([N+](=O)[O-])ccc3O)cc2[nH]1	14	6	3	-6	i

Screening data (PubChem)
